In all, about 360,000 compounds went through this assay and about 4,200 (1.2%) were called active.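 The calls were made as follows: active = mean replicate inhibition at least 60% with every replicate also reaching 60%; inconclusive = only one of the two criteria is met; inactive = mean below 60% and not all replicates reaching 60%.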 The full list was thinned out, with actives kept by preference.

The assay can be described thus: inhibitors of PAX8-driven TPO luciferase reporter, primary screen, RMG-I cells, single concentration (AID 652154).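 Also: luciferase light reporting Pax8 driven TPO promoter activity; plate controls were median of neutral control wells for no effect and mitoxantrone controls for full effect.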 The conditions noted are these: SteadyGlo, 24 h, at 12.6 µM, hits give high values.
As a reminder, the inhibition is the drop in the measured response relative to a control, in per cent. `O=C(Nc1ccc(F)cc1)N1CCCCN2[C@H](CO)[C@H](c3ccc(C#Cc4ccccc4)cc3)[C@H]2C1`: the inhibition was 38% (inactive). Next, `CCOc1cc(C(=O)N2CCc3cc(OC)c(OC)cc3C2)ccc1OC(F)F`: 86.2% (active); `COc1cccc(-c2ccc([C@@H]3[C@@H](C#N)N(C(=O)c4ccccn4)[C@H]3CO)cc2)c1`: -20.8% (inactive); `Cc1ccc(-c2cn3cc(C)ccc3n2)cc1`: 91.9% (active). With `C[C@@H]1CN([C@H](C)CO)C(=O)c2cc(NS(=O)(=O)c3ccccc3)ccc2O[C@H]1CN(C)S(=O)(=O)c1ccc(Cl)cc1` the figure was 3.11% (inactive); with `C[C@@H]1CCCCO[C@@H](CN(C)Cc2ccc(C(=O)O)cc2)[C@@H](C)CN([C@@H](C)CO)C(=O)c2cc(NC(=O)Nc3ccc(C(F)(F)F)cc3)ccc2O1`, -6.61% (inactive).

With `CN(C)CC#Cc1ccc([C@@H]2[C@H](CO)N3C(=O)CN(C(=O)Cc4cccnc4)C[C@@H]23)cc1`, the inhibition is 17.8% (inactive). `Cc1ccc(-c2csc(NC3OC(=O)c4ccccc43)n2)cc1` (centres undefined): the inhibition is 92.3% (active). For `COc1cc(SC)ccc1C(=O)Nc1nc(C)cs1`, the inhibition was 72.7% (active).

Turning to `COc1ccc(S(=O)(=O)N2CCCCN3[C@H](C2)[C@H](c2ccc(C#CCC(C)C)cc2)[C@@H]3CO)cc1`, the inhibition is 18.7% (inactive). With `C[C@@H]1CN([C@H](C)CO)C(=O)c2cccc(NC(=O)CCCCCC(=O)Nc3ccccc3N)c2O[C@H]1CN(C)Cc1ccc(Oc2ccccc2)cc1` the figure was 71.9% (active); with `O=C(Nc1cc(Cl)cc(Cl)c1)N[C@@H]1CC[C@H](CCNS(=O)(=O)c2cccc(F)c2)O[C@H]1CO`, 13.6% (inactive); with `Cc1csc(NC(=O)CSc2nc(=O)cc(N)n2-c2ccc(F)cc2)n1`, -0.606% (inactive). With `C[C@@H]1CCCCO[C@@H](CN(C)Cc2ccc(C(=O)O)cc2)[C@H](C)CN([C@@H](C)CO)C(=O)c2cc(NC(=O)Nc3ccc(C(F)(F)F)cc3)ccc2O1` the figure was -16.9% (inactive); with `O=C(C[C@H]1CC[C@@H]2[C@H](COC[C@H](O)CN2S(=O)(=O)c2ccc(Cl)cc2)O1)N[C@@H]1CCN(Cc2ccccc2)C1`, 32.3% (inactive).

In the case of `CO[C@H]1O[C@H](CO)[C@@H](OC(=O)Nc2ccccc2)[C@H](OC(=O)Nc2ccc3c(c2)OCO3)[C@H]1OC(=O)Nc1ccc2c(c1)OCO2`, the inhibition is 16.9% (inactive). With `CN(C)C=NC(=O)c1cccn1-c1ncc(C(F)(F)F)cc1Cl` the figure was 5.77% (inactive); with `COCC(=O)Nc1ccc2c(c1)C(=O)N(C)C[C@@H](OC)[C@H](C)CN(C(=O)c1ccccn1)[C@@H](C)CO2`, 2.92% (inactive). With `CCCCc1c(-c2ccc(Br)cc2)ncn1CCc1ccccc1OC` the figure was 74% (active); with `CC(C)NC(=O)Nc1ccc2c(c1)C(=O)N([C@H](C)CO)C[C@@H](C)[C@@H](CN(C)C(=O)c1ccncc1)OCCCC[C@H](C)O2`, 1.42% (inactive); with `Cc1ccc(S(=O)(=O)Nc2ccc3c(c2)C(=O)N([C@H](C)CO)C[C@@H](C)[C@H](CN(C)C(=O)Nc2ccc(C(F)(F)F)cc2)OCCCC[C@H](C)O3)cc1`, 54.1% (inactive).

For the molecule `CN1C(=O)c2cc(NC(=O)c3ccc(F)cc3)ccc2OC[C@H]2O[C@H](CC(=O)N3CCOCC3)CC[C@@H]21`, the inhibition is -0.681% (inactive). With `CCOc1ccc(C(CC(=O)O)n2cnnn2)cc1OC` (centres undefined) the figure was 7.25% (inactive); with `COc1ccc(C[C@@H]2CCc3cnnn3COC[C@H](c3ccccc3)NC2=O)cc1`, 1.19% (inactive).

The values above are taken from PubChem BioAssay AID652154 (Broad Institute, 2013).
